Measurements as given in PubChem BioAssay AID652039 (The Scripps Research Institute Molecular Screening Center, 2013).
Out of some 370,000 compounds screened, about 3,300 (0.89%) were called active.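 The calls were made as follows: active = activation above the mean of all tested compounds plus 3 SD, computed per campaign excluding outliers beyond control limits (cut at about 13% in these data); inactive = the rest.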 The list comes from a sample in which actives are over-represented; it also holds similar structures and randomly drawn compounds.

target: Kallikrein-7 (Homo sapiens) (UniProt P49862); assay: activation of human kallikrein-7 proenzyme – biochemical, fluorescence intensity, primary screen (AID 652039); details: purified proKLK7, EDANS-DABCYL substrate fluorescence; at 7 µM; stronger effect = higher value; 100% is mature enzyme control, 0% vehicle
Sequence (P49862 whole entry, looked up): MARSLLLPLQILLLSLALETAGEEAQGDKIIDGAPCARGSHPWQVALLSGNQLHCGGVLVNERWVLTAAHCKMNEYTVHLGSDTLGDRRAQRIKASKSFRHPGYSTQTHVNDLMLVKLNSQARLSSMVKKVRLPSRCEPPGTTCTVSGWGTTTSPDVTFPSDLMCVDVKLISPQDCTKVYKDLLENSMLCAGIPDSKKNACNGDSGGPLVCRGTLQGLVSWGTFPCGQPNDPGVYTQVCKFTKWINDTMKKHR

activation, inactive:
CN(c1ccc2nc3ccccc3c(=O)n2n1)C1CCCCC1 0.7%
C=CCOc1ccc(/C=C/C(=O)OCC(=O)NCC2CCCO2)cc1 (stereo not given) -1.06%
Clc1ccc2nc(-c3ccccc3)nc(C(Cl)Cl)c2c1 -0.5%
CCOC(=O)c1ccc(N2C(=O)CC(N(C)Cc3ccccc3)C2=O)cc1 (stereo not given) 0.66%
Cc1csc(OCC(=O)Nc2ccc(C)c(C)c2)n1 0.44%
CCOC(=O)N1CCN(C(=O)C[C@H]2C[C@@]3(C(=O)OC)C(=C[C@H](C(C)(C)C)O[C@@H]3C)N(Cc3ccc(Cl)cc3Cl)C2=O)CC1 0.88%
COC(=O)c1ccc(C(=O)OC)c(NC(=S)N2CCCCC2)c1 -1.87%
CC1CCN(c2oc(-c3ccccc3F)nc2C#N)CC1 -0.12%
Cc1ccc(NC(=S)NNC(=O)CSc2nnc(SCc3ccccc3Cl)s2)cc1 0.76%
CN(C)Cc1cn(-c2ccc(-c3noc4c3C(=O)N(CC(=O)N3CCOCC3)CC4)cc2)nn1 -0.76%
Cc1ccccc1NC(=O)C1CCN(c2ncccn2)CC1 0.11%
Cc1ccc(OCc2nnc(SC/C=C/c3ccccc3)n2Cc2ccco2)cc1 0.81%
NS(=O)(=O)c1ccc(NC(=O)/C=C/c2ccccc2Cl)cc1 3.16%
CN(CC1CCCO1)S(=O)(=O)c1ccc(C(=O)Nc2ccc(F)cc2)cc1 (stereo not given) -0.36%
CCOC(=O)c1csc(NC(=O)C2CCCN(S(=O)(=O)c3ccc(Cl)s3)C2)n1 (stereo not given) 0.6%
COc1ccc(-c2cc3n(n2)CCc2nc4ccccc4n2-3)cc1 0.02%
O=C(NCc1cccnc1)c1ccc2nc([C@@H]3O[C@H](CO)[C@H](O)[C@H](O)[C@H]3O)[nH]c2c1 -0.29%
COc1ccccc1C(=O)CSc1nnc(-c2ccccn2)n1-c1ccccc1 0.13%
Cc1cc(C)cc(NC(=O)N2CCC(N(C)CCC(C)C)CC2)c1 -0.07%
COc1cccc(NC(=O)CN(C)C(=O)c2ccccc2CCc2ccccc2)c1 0.07%
CC(C)Nc1ncnc2c1nnn2Cc1ccccc1 0.3%
Nc1nonc1-n1nnc(C(=O)N/N=C/c2cc(Br)ccc2O)c1CSC1=NCCS1 -0.67%
CCN(CC)Cc1c(C(=O)N/N=C/c2cccc(OCc3ccc(F)cc3)c2)nnn1-c1nonc1N 0.38%
C=CS(=O)(=O)N(Cc1nnn(Cc2ccccc2)c1Br)[C@H](C(=O)OC)C(C)C -0.36%

activation, active:
CCCn1c(=NC(C)=O)c(C(=O)OCC)cc2c(=O)n3ccccc3nc21 24.2%
CC1CC(C)CN(S(=O)(=O)c2cccc(C(=O)N3C(=O)c4cccc(N)c4C3=O)c2)C1 (stereo not given) 20.5%
Cc1coc2c1c(C)cc1oc(=O)c(CC(=O)NCC(=O)N[C@H](C(=O)O)C(C)C)c(C)c12 21.3%
COc1ccc2nc(-c3ccccn3)ccc2c1 20.9%
Cc1cc2cc3n(c2nn1)N=C(Cl)CC3 24.3%
CCN1CCCC1CNC(=O)c1cc2cc(OC)c(OC)cc2[nH]1 (stereo not given) 17.5%
